DAX1 inh-1: DAX1 (NR0B1) inhibitors, primary screen, cell-based, HEK293, Gal4-DAX1, luciferase luminescence; Nuclear receptor subfamily 0 group B member 1 (Homo sapiens), P51843; HEK293 Gal4-DAX1 luciferase reporter; inhibition, % at 6.75 µM; actives 0.99% (n = 340,000); AID 504766, 2011;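 active = inhibition above the mean over all tested compounds plus 3 SD, cut at about 4.2% in these data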;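 note: 0% = DAX1-transfected cells with DMSO and 100% = empty-vector control cells with DMSO; inhibition shows as a rise in luminescence from relieved DAX1 repression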
hgDAF12 agonist: H. glycines DAF-12 receptor agonists, primary screen, cell-based, luminescence, HEK293, GAL4 fusion, UAS-luciferase; Nuclear hormone receptor DAF-12 (Heterodera glycines), GAL4 fusion; AID 687014, 2013; activation, % at 6.8 µM; actives 1.8% (n = 370,000); HEK293 GAL4-hgDAF12 UAS-luciferase reporter, agonist luminescence; normalized to butyrate control;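 active = activation above a cutoff set at the mean of all screened compounds plus 3 SD, cut at about 10% in these data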;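 note: 0% = DMSO wells and 100% = sodium butyrate wells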
hcDAF-12 act: H. contortus DAF-12 nuclear receptor activators, primary screen, cell-based, luminescence, HEK293, lit1-tk-luc reporter; HEK293 hcDAF-12 lit1-tk-luc reporter; 0% DMSO, 100% Δ7-dafachronic acid; activation, % at 6.8 µM; actives 1.4% (n = 370,000); AID 652067, 2013;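 active = activation above the mean of all tested compounds plus 3 SD, cut at about 5.5% in these data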;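 note: 100% = response to 3 µM Δ7-dafachronic acid high control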
ssDAF12 agonist: S. stercoralis DAF-12 nuclear receptor activators, primary screen, cell-based, luminescence, HEK293, GRIP1 co-expression, lit1-tk-luc | activation, % at 6.8 µM | Nuclear hormone receptor DAF-12 (Strongyloides stercoralis) | HEK293 ssDAF-12/GRIP1 lit1-tk-luc reporter; % of 3 µM dafachronic acid response | actives 1% (n = 370,000) | AID 652126, 2013;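 active = activation above the mean over all tested compounds plus 3 SD, cut at about 0.9% in these data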;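 note: 0% = DMSO-only wells and 100% = 3 µM delta7-dafachronic acid wells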
AHR activator: AHR activators, primary screen, cell-based, luminescence, luciferase reporter, human; AHR-responsive luciferase reporter cells; Aryl hydrocarbon receptor (Homo sapiens), P35869; actives 2.5% (n = 320,000); activation, % at 5 µM; in the data active = activation above about 47%;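 note: 0% = vehicle wells and 100% = reference agonist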
DAX1 inh-2: DAX1 (NR0B1) inhibitors on StAR promoter, primary screen, cell-based, luminescence, SF-1 (NR5A1), full-length DAX-1. HEK293T StAR-luciferase reporter, SF-1/DAX-1 repression relief. AID 652010, 2013. inhibition, % at 6.8 µM. actives 1.1% (n = 370,000);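 active = inhibition above the mean over all tested compounds plus 3 SD, cut at about 3.6% in these data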;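 note: 0% = DAX-1 cells with DMSO and 100% = cells lacking DAX-1 with DMSO; higher inhibition means more luminescence from relief of DAX-1 repression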
Starred values were filed as active, the others as inactive; · = no result given. Compounds with a hit are over-represented: about 5.7% of the library has one in this group of screens.

SMILES	DAX1 inh-1	hgDAF12 agonist	hcDAF-12 act	ssDAF12 agonist	AHR activator	DAX1 inh-2
Cc1ccsc1/C=N/n1c(-c2cccnc2)n[nH]c1=S	2	2	-1	-2	60*	-1
Cc1ccc(NC2=C/C(=N\S(=O)(=O)c3cccs3)c3ccccc3C2=O)c(C)c1	-6	·	·	·	13	·
O=C(/C=C/c1ccc(Br)cc1)c1ccc(NC(=O)c2ccco2)cc1	1	1	1	-1	48*	0
CC(Oc1ccccc1)C(=O)N=Nc1c(O)[nH]c2ccc(Br)cc12 (stereo not drawn)	-1	-4	1	2.2*	27	0
COc1cc(NC(=O)c2cccc(Cl)c2)c(OC)cc1NC(=O)CN1CCOCC1	-2	-1	-3	-2	63*	-1
O=C(Cn1cnc2ccccc2c1=O)c1ccc2ccccc2c1	2	10	1	0	-1	1
Nc1[nH]c(C(=O)c2ccc(Cl)cc2)c(-c2ccc(Br)cc2)c1C(=O)NCc1ccc(Cl)cc1Cl	·	1	-2	-1	·	1
Cc1ccc(CC(=O)c2ccc(Cl)cc2)cc1	1	1	3	-1	-3	0
Cc1cc(-c2ccc(Cl)cc2)c2cnn(C(C)C)c2n1	-2	1	0	-1	5	1
Cn1c(=O)c2c(ncn2CC(=O)OCC(=O)NCc2ccc(F)cc2)n(C)c1=O	1	0	-1	-1	·	0
CCN(CC)C(=O)Oc1ccc(Cl)c2cccnc12	3	-4	-1	-2	10	0
Cc1nn(-c2nc3ccccc3s2)c(N)c1-c1ccc(Cl)cc1	1	2	-2	0	77*	0
O=C(OCCc1cc2ccccc2c(=O)o1)c1ccccc1C(F)(F)F	0	0	0	0	-3	0
CCOc1ccc(C2c3[nH]c4ccccc4c3CCN2C(=O)Cn2cncn2)cc1 (stereo not drawn)	-1	-1	0	-1	68*	0
FC(F)(F)c1cc(NC2CCCCC2)ccn1	-1	-2	-2	-1	2	-1
CN(C)c1ccc(N/C=C/C(=O)c2ccco2)cc1	4.3*	4	1	0	27	1
COC(=O)CCN(C1CCCCC1)S(=O)(=O)c1ccc(S(=O)(=O)N2CCCCC2)cc1	1	0	5.8*	-1	1	0
O=C(CCCn1nnnc1CN1CCOCC1)N1CCC(c2ccccc2Cl)C1 (stereo not drawn)	0	2	-1	-1	1	0
O=C(CCS(=O)(=O)c1cccs1)NC1CCCCCC1	2	12*	1	0	17	1
COc1ccc(-c2csc(NC(CO)c3nc4ccccc4n3CCCO)n2)cc1 (stereo not drawn)	-1	-2	-1	-1	55*	0
CC(NC(=O)c1c(O)c2ccccc2n(C)c1=O)c1ccccc1 (stereo not drawn)	3	5	6.0*	0	14	0
COc1ccccc1N1CCN(S(=O)(=O)c2cn(C)c(=O)n(C)c2=O)CC1	0	1	-2	-1	65*	1
CN1C(C(=O)Nc2cccc(O)c2)=CC(c2ccco2)=NS1(=O)=O	7.6*	5	1	-1	-1	0
O=C(c1cc2c(c(-c3cccc(-c4ccncc4)c3)n1)[C@@H](CCO)N(C(=O)c1ccc3c(c1)OCO3)C2)N1CCOCC1	·	8	3	0	·	3.7*
Cc1c(C(=O)OCC(=O)Nc2ccc(N3CCOCC3)cc2)oc2ccccc12	0	-1	1	-1	3	0
COc1ccc2c(c1OC)C(=O)OC2Nc1nc(-c2cc3cc(Br)ccc3oc2=O)cs1 (stereo not drawn)	4.8*	11*	1	-1	1	2
Cc1ccc(/C=N\NC(=O)c2csnn2)cc1	2	9	2	0	49*	2

Bioassay records from PubChem.
